Assay results: the supplement of paper PMC7156485
± gives the standard deviation of the averaged measurements.

Assays:
Conditions in all cases: concentration: 10 µM; 24 h
HCC1569 [1] = test: cell number relative to DMSO (% of DMSO); higher = more cells (less growth inhibition / toxicity)
In short: (§1)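 Treatment: HCC1569 and TDF cells, 800 per well in 384-well plates with RPMI and 10% FBS, were given compounds at 10 µM for 24 h at 37 °C, in triplicate. Readout: after 3.7% formaldehyde fixation, cells were stained with a rabbit anti-H1.0 antibody, an AlexaFluor 647 secondary and DAPI. Reported values are H1.0 nuclear intensity or cell number as percent of the plate control, taken as the median of replicates, with positional smoothing for HCC1569.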

TDF [2] = test: as above
In short: as §1

TDF [3] = test: H1.0 immunofluorescence intensity relative to DMSO (% of DMSO); higher = stronger H1.0 induction, active = 120 or more
In short: as §1

HCC1569 [4] = test: H1.0 immunofluorescence intensity relative to DMSO (% of DMSO); higher = stronger H1.0 induction, active = 140 or more
In short: as §1
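For H1.0 immunofluorescence intensity relative to DMSO in this document: TDF is a line of transformed human dermal fibroblasts of mesenchymal origin.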
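For cell number relative to DMSO in this document: TDF denotes transformed human dermal fibroblasts of mesenchymal origin.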

Row | Structure (SMILES) | cell number (HCC1569 [1]) | cell number (TDF [2]) | H1.0 immunofluorescence intensity (TDF [3]) | H1.0 immunofluorescence intensity (HCC1569 [4])
1 | CC(NC(=O)CCc1nc(=O)c2ccccc2[nH]1)c1ccccc1 (stereo not given) | 103 | 111 | 93.7 (inactive) | 105 (inactive)
2 | O=c1cc(-c2ccccc2)[nH]c2nc(Cl)ccc12 [7-Chloro-4-hydroxy-2-phenyl-1,8-naphthyridine] | 76.7 | 20.4 | 141 (active) | 116 (inactive)
3 | O=C(O)c1ccc2ccccc2c1O.OCc1cc(C(O)CNCCCCCCOCCCCc2ccccc2)ccc1O (stereo not given) [Salmeterol xinafoate] | 100 | 100 | 97.5 (inactive) | 121 (inactive)
4 | OCC1OC(OC2OC=CC3C(O)C4OC4(CO)C23)C(O)C(O)C1O (stereo not given) [Catalpol] | 105 | 106 | 96.6 (inactive) | 89.4 (inactive)
5 | CCCCCCCCCCCCCCCC(O)C(N)CO (racemic) [DL-erythro-Dihydrosphingosine] | 102 | 87.8 | 108 (inactive) | 96.9 (inactive)
6 | NC(CC(=O)[O-])C(=O)O.NC(CC(=O)[O-])C(=O)O.[Mg+2] [magnesium bis[(3S)-3-amino-3-carboxypropanoate]] | 101 | 102 | 94.5 (inactive) | 109 (inactive)
7 | Nc1ccn(C2CCC(CO)O2)c(=O)n1 (stereo not given) ["2',3' - Dideoxycytidine"] | 107 | 87.5 | 100 (inactive) | 101 (inactive)
8 | Nc1cccc(-c2cc3c(Oc4cccc(O)c4)ncnc3[nH]2)c1 [GSK3b Inhibitor XII, TWS119] | 60.2 | 55 | 112 (inactive) | 214 (active)
9 | COc1ccc(C(=O)Nc2c(Cl)cncc2Cl)cc1OC1CCCC1 | 102 | 93.3 | 91 (inactive) | 106 (inactive)
10 | CCC(=C(c1ccccc1)c1ccc(OCCN(C)C)cc1)c1ccccc1.O=C(O)CC(O)(CC(=O)O)C(=O)O [Tamoxifen citrate] | 85.2 | 95.2 | 115 (inactive) | 146 (active)
11 | CCn1cc(C(=O)O)c(=O)c2ccc(Cc3ccccc3)nc21 [Amfonelic acid] | 101 | 94.6 | 92.2 (inactive) | 95.4 (inactive)
12 | CC1(C)CCC2=C(O1)c1ccccc1C(=O)C2=O [beta-Lapachone] | 59.7 ± 36 | 25.4 ± 9.7 | 114 (inactive) | 111 (inactive)
13 | O=[N+]([O-])c1cccc2cn[nH]c12 [7-Nitroindazole] | 105 | 109 | 90.5 (inactive) | 92.6 (inactive)
14 | CC12CCc3occc3C1CCC13CC(=O)C(CCC12)C3 (stereo not given) [16-Oxocafestol] | 101 | 97.5 | 97.4 (inactive) | 98.5 (inactive)
15 | C[C@H](CCC(=O)O)[C@H]1CC[C@H]2[C@@H]3C[C@H](O)[C@@H]4C[C@H](O)CC[C@]4(C)[C@H]3CC[C@]12C [(3alpha,5beta,6alpha)-3,6-dihydroxycholan-24-oic acid] | 101 | 98.6 | 97.3 (inactive) | 106 (inactive)
16 | Nc1ncnc2c1ncn2C1CCCO1 (stereo not given) | 76.9 | 96.4 | 99 (inactive) | 183 (active)
17 | CCOC(=O)C(CCc1ccccc1)NC(C)C(=O)N1C(C(=O)O)CC2CCCC21 (stereo not given) [Ramipril] | 105 | 105 | 94.6 (inactive) | 111 (inactive)
18 | CCCNC1CCc2nc(N)sc2C1 (stereo not given) [Pramipexole] | 101 | 97.5 | 94.4 (inactive) | 107 (inactive)
19 | CN1CCCC1c1cccnc1.O=C(O)C(O)C(O)C(=O)O.O=C(O)C(O)C(O)C(=O)O (single isomer, unassigned; (-)) [(-)-Nicotine hydrogen tartrate salt] | 102 | 103 | 90 (inactive) | 99.2 (inactive)
20 | NS(=O)(=O)Cc1noc2ccccc12 [Zonisamide] | 101 | 94.5 | 96 (inactive) | 90.5 (inactive)
21 | CCN(CC)CCCCN1c2ccccc2Oc2ccc(Cl)cc21.Cl [Akt Inhibitor X] | 83 | 87.1 | 108 (inactive) | 150 (active)
22 | O=C(NOCC(O)CO)c1ccc(F)c(F)c1Nc1ccc(I)cc1F (stereo not given) | 105 | 104 | 87.3 (inactive) | 94.6 (inactive)
23 | CC1(C)CCCC(C)(C2CCC3(C)C2C(O)CC2C4(C)CCC(O)C(C)(C)C4C(O)CC23C)O1 (stereo not given) [Panaxatriol] | 100 | 93.4 | 94.8 (inactive) | 99.6 (inactive)
24 | CC(=O)O.NC(N)=NN=Cc1c(Cl)cccc1Cl [Guanabenz acetate] | 104 | 98 | 106 (inactive) | 97.8 (inactive)
25 | COc1cc(OC)cc(C(CNc2ncnc3c2ncn3C2OC(CO)C(O)C2O)c2ccccc2C)c1 (stereo not given) | 101 | 103 | 94.5 (inactive) | 100 (inactive)
